Each compound was assayed against Neurogenic locus notch homolog protein 2 (Homo sapiens) (UniProt Q04721) (assay: small molecules binding Notch2 protein – biochemical, small-molecule microarray, 635 nm fluorescence, stem cell growth factors, primary screen (AID 1073)). Details: higher = more signal.
Sequence of Neurogenic locus notch homolog protein 2 (Homo sapiens) (Q04721 whole entry, looked up): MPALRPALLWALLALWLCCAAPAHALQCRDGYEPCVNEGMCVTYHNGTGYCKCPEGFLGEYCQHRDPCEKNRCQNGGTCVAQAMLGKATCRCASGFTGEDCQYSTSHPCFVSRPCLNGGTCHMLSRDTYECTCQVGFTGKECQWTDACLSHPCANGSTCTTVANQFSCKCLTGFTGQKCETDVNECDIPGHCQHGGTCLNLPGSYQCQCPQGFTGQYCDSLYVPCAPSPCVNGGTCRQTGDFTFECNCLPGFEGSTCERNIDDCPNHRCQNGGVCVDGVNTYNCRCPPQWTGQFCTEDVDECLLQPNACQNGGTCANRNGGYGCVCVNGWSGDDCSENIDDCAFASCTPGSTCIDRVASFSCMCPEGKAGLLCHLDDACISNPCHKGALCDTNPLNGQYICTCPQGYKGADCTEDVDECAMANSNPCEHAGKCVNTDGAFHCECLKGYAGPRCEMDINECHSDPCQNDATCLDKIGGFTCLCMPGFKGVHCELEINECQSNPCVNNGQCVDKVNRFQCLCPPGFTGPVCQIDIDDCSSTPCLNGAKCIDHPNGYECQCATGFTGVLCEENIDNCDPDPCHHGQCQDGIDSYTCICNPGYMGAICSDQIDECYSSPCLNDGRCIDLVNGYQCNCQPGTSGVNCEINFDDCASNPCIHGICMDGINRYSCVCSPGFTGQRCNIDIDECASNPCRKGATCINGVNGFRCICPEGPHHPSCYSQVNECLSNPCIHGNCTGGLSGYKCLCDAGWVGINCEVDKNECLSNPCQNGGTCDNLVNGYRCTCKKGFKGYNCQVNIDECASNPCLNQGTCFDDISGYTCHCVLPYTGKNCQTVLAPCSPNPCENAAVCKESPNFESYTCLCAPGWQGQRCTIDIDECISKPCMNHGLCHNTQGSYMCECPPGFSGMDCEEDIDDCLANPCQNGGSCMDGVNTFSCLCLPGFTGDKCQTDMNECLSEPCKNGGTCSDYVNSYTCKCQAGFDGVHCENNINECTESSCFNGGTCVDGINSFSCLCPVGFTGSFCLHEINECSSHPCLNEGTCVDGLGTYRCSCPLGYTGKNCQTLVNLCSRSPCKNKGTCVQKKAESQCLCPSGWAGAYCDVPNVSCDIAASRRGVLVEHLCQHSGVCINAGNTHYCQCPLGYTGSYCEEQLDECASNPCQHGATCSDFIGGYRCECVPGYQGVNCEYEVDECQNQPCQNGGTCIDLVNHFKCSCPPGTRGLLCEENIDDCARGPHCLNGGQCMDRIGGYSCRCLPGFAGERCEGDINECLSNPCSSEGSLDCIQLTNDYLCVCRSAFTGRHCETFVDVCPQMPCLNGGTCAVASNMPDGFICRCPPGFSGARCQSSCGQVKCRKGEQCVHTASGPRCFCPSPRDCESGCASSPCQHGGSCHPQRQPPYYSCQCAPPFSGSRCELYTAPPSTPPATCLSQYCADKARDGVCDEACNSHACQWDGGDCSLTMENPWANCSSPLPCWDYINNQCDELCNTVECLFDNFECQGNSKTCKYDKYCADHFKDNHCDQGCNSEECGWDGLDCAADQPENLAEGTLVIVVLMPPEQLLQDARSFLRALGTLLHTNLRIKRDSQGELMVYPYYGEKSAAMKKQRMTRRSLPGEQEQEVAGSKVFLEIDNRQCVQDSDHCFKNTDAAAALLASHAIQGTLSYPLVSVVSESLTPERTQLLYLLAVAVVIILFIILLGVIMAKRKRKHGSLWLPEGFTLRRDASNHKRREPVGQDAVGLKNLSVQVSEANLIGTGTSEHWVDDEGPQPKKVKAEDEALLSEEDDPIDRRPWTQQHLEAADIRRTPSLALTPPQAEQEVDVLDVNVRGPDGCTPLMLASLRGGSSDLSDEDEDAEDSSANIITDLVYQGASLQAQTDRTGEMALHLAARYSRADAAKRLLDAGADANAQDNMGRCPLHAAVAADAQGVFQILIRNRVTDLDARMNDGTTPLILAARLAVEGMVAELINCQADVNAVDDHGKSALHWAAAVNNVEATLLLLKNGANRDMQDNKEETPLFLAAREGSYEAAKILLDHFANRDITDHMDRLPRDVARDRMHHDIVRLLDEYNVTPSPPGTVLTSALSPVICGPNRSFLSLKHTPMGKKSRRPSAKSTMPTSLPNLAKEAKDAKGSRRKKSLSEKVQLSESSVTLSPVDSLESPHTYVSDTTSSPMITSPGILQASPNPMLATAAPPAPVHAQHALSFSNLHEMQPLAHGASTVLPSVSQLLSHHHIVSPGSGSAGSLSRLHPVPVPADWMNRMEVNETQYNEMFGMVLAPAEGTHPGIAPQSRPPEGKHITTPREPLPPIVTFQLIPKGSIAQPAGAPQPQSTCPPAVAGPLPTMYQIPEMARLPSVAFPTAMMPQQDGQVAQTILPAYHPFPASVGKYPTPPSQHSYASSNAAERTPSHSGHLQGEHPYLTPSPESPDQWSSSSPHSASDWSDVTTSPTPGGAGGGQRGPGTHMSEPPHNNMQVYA

Point of comparison: `COc1cccc([C@@H]2Oc3ccc(Br)cc3C(=O)[C@H]2O)c1`, composite z-score 0.458. Against it:
- C=CC[C@@H]1C=C[C@H](ON=C(C)CCN2CCc3nc(CC)c(CC)cc3C2)[C@@H](CO)O1 — lower, 0.0383
- O=C1C2C=CC(C(O)c3ccc([N+](=O)[O-])cc3)N(Nc3ccc([N+](=O)[O-])cc3)C2C(=O)N1c1ccccc1 (centres undefined) — higher, 1.63
- CC(C)[C@H](NC(=O)OC(C)(C)C)[C@@H](O)CC(=O)OC(C)(C)C — lower, -0.756
- NCCCCCNC(=O)[C@@H]1C[C@@H]2C(=O)N3CCC[C@H]3C(=O)N2[C@@H]1c1cccc(OCCO)c1 — lower, 0.185
- COC(=O)CC=C[C@H](C)[C@@H](OCc1ccccc1Br)C(C)C — lower, 0.0089
- COc1ccc([Si](C)(C)[C@H]2[C@H](CCO)O[C@@]3(C(=O)N(Cc4cccc(NC(=O)[C@H](C)O)c4)c4ccccc43)[C@@H]2C)cc1 — higher, 0.612
- CCOC(=O)CCN1C(=O)[C@H]2[C@H]3[C@H](O)C=CC(=O)[C@@H]3CC[C@H]2C1=O — lower, 0.25
- CCN1C(=O)[C@H]2[C@H]3[C@H](O)[C@H](O)CC(=NOC[C@@H](C)[C@H](OCc4ccccc4)C(C)C)[C@@H]3CC[C@H]2C1=O — lower, 0.399
- CO[C@H]1COC(=O)[C@H](C)COC(=O)CC=C[C@@H](C)[C@H](OC)COC(=O)CC=C[C@@H]1C — lower, -0.217
- C=C(CCCC)C(=O)CC[C@@H](OC(C)=O)c1cccc(OCCO)c1 — lower, -0.46
- C[C@H](c1ccccc1)N1C(=O)[C@H]2[C@@H]3C(=CC[C@H]2C1=O)C(=O)[C@H]1O[C@H]1[C@H]3O — higher, 0.582
- CC(C)CON=C1C[C@@H](O)[C@@H](O)[C@@H]2[C@@H]3C(=O)N(C[C@@H]4CCCO4)C(=O)[C@@H]3CC[C@H]12 — higher, 0.595
- CCOC(=O)C1=CC[C@H]2C(=O)N(CC)C(=O)[C@@H]12 — higher, 0.937
- C#CCCCON=C1C[C@@H](O)[C@@H](O)[C@@H]2[C@@H]3C(=O)N(c4cccc(Oc5ccccc5)c4)C(=O)[C@@H]3CC[C@@H]12 — higher, 0.88
- CC(CCN1CCc2nc(-c3ccccc3)c(-c3ccccc3)cc2C1)=NOC(C)CN1CCCCc2nc(C)c(C)cc21 (centres undefined) — higher, 0.519
- CCOC(=O)[C@H](CC(C)C)NC(=O)CCC1CC(OC(=O)NCc2cccc3ccccc23)CC2(CCCC(COC(=O)NCCc3ccccc3OC)O2)O1 (some centres undefined) — higher, 1.14
- CS(=O)(=O)CCOC(=O)C1=CC(CCCO)=CC(c2cccs2)N(Cc2cccc(OC(F)(F)F)c2)C=C1C(=O)OCCS(C)(=O)=O (centres undefined) — higher, 1.14
- NC(=O)NCC#Cc1ccc2c(c1)[C@]1(C(=O)N2)[C@H](c2ccc(O)cc2)N2[C@H](c3ccccc3)[C@H](c3ccccc3)OC(=O)[C@H]2[C@@H]1C(=O)N1CCCCCCC1 — higher, 0.617
- O=C(CS)NCCCCCNC(=O)[C@H]1C[C@H]2C(=O)N3CCC[C@H]3C(=O)N2[C@H]1c1cccc(OCCO)c1 — lower, -0.0686
- CO[C@H]1COC(=O)[C@H](C)NC(=O)[C@@H](C)COC(=O)CC=C[C@@H]1C — lower, -0.0804
- C=CCOC(=O)[C@H]1[C@@H]2C(=O)O[C@@H](c3ccccc3)[C@@H](c3ccccc3)N2[C@@H](c2ccc(OCCOC(=O)[C@H]3C[C@H]4C(=O)N5CCC[C@H]5C(=O)N4[C@H]3c3cccc(OCCO)c3)cc2)[C@]12C(=O)Nc1ccc(I)cc12 — higher, 1.47
- CCN1C(=O)[C@H]2[C@H]3[C@H](O)[C@H](O)CC(=NOCC=C(C)CCC=C(C)C)[C@H]3CC[C@H]2C1=O — higher, 0.698
- CC(C)[C@@H](OCc1ccccc1)[C@H](C)C=NOC[C@@H](C)[C@H](OCc1ccccc1)C(C)C — lower, 0.303
- CC=CC1=C(CO)[C@H](O)[C@H]2O[C@H]2[C@H]1O — lower, -0.0482
- COc1ccc(COC(=O)NN=C2C[C@@H](O)[C@@H](O)[C@@H]3[C@@H]4C(=O)N(Cc5ccc6c(c5)OCO6)C(=O)[C@@H]4CC[C@@H]23)cc1 — lower, -0.732
- CN1C(=O)C2C=CC(C(O)c3ccc(I)cc3)N(NC(=O)OC(C)(C)C)C2C1=O (centres undefined) — higher, 1.68
- COc1ccc(COC(=O)NN=C2C[C@@H](O)[C@@H](O)[C@@H]3[C@@H]4C(=O)N(c5ccc(F)cc5F)C(=O)[C@@H]4CC[C@@H]23)cc1 — lower, -0.392
- CCOC(=O)[C@H](CC(C)C)NC(=O)CCC1CC(OC(=O)NCCc2ccc(F)cc2)CC2(CCCC(COC(=O)NCc3ccccc3)O2)O1 (some centres undefined) — higher, 0.769

— PubChem BioAssay
